The record followed here is PubChem BioAssay (EPA / NIEHS).

SMILES strings stand for the structures. The source made the active and inactive calls. How the source made its calls: active means hit-call score of the fitted dose curve at least 0.9, where 1 is the maximum; inactive means score below 0.9.

Experiment [1] can be described thus: APR_HepG2_CellCycleArrest_24hr: Apredica 24-hour HepG2 Assay for Cell Cycle Arrest (AID 2282905).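 Further: cell cycle arrest scored as ratio of 2N to 4N nuclear DNA content.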 As to conditions: imaging, actives raise or lower the signal. An outline of the steps:
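After 24 h exposure at 0.39–200 uM in 0.5% DMSO, fixed cells received Hoechst 33342 staining. Imaging quantified per-nucleus DNA content; gain or loss fitted against DMSO controls.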

A short description of experiment [2]: APR_HepG2_NuclearSize_24hr: Apredica 24-hour HepG2 Assay for Nuclear Size (AID 2282907). Particulars: high-content imaging, actives raise or lower the signal. An outline of the steps: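 Nuclear size from Hoechst 33342-stained, formaldehyde-fixed HepG2 nuclei imaged by high-content microscopy, after 24 h dosing at ten concentrations from 0.39 to 200 uM in 0.5% DMSO; gain or loss relative to DMSO baseline.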

Experiment [3] is described as follows: APR_HepG2_CellLoss_24hr: Apredica 24-hour HepG2 Assay for Cell Loss (AID 2282908).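 On AC50: fit in both directions so a hit may be cell loss or gain.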 Particulars: high-content imaging. The gist of the method: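 Nuclei stained with Hoechst 33342 after formaldehyde fixation (3.7%) were imaged at 20x to count cells. Exposure lasted 24 hr, at ten concentrations from 0.39 to 200 uM in duplicate, with 0.5% v/v DMSO. Fit bidirectional, relative to DMSO.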

Experiment [4] can be described thus: APR_HepG2_MicrotubuleCSK_24hr: Apredica 24-hour HepG2 Assay for Microtubule CSK Stabilty (AID 2282909). As to conditions: HepG2 microtubule cytoskeleton imaging, actives raise or lower the signal. The gist of the method: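 Fixed HepG2 cells were stained for alpha-tubulin and imaged after 24 hr exposure to ten concentrations spanning 0.39–200 uM in 0.5% DMSO. Signal change was fitted in both directions relative to DMSO; taxol was the positive control.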

A short description of experiment [5]: APR_HepG2_MitoticArrest_24hr: Apredica 24-hour HepG2 Assay for Mitotic Arrest (AID 2282910). Particulars: high-content imaging, actives raise or lower the signal. The gist of the method: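 Treatment lasted 24 hr in the human HepG2 line at 0.39–200 uM, solvent held at 0.5% DMSO. Fixed cells were stained with Hoechst 33342 and anti-phospho-histone H3, imaged at 20x, and analysed by gain- or loss-of-signal fitting against DMSO.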

A short description of experiment [6]: APR_HepG2_MitoMembPot_24hr: Apredica 24-hour HepG2 Assay for Mitochondrial Membrane Potential (AID 2282911). Particulars: imaging, actives raise or lower the signal. The gist of the method:
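HepG2, 24 hr dosing, 10 concentrations 0.39–200 uM, 0.5% DMSO final. Live-cell MitoTracker Red CMXRos 250 nM 30 min, then 3.7% formaldehyde fix. HCS fluorescence imaging, 20x; bidirectional fit vs DMSO baseline.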

Experiment [7] is described as follows: APR_HepG2_MitoMass_24hr: Apredica 24-hour HepG2 Assay for Mitochondrial Mass (AID 2282912). Particulars: high-content imaging, actives raise or lower the signal. The gist of the method:
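Endpoint is MitoTracker Red CMXRos (250 nM, 30 min, pre-fixation) intensity from 20x high-content imaging, nuclei located by Hoechst. Human HepG2 cells received ten concentrations from 0.39 to 200 uM in 0.5% DMSO for 24 hr, duplicate wells. Bidirectional fit relative to DMSO.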

Experiment [8] in a line: APR_HepG2_p53Act_24hr: Apredica 24-hour HepG2 Assay for p53 Activation (AID 2282913).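 Further: p53 protein immunofluorescence averaged per cell in HepG2 with Hoechst nuclei.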 Particulars: high-content imaging, actives raise or lower the signal. The gist of the method: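 Read-out: Cy5 immunofluorescence for p53 in fixed, permeabilized HepG2, imaged by HCS with Hoechst-defined nuclei. Dosing was 24 hr at 0.39–200 uM in 0.5% DMSO. Curves were fitted bidirectionally relative to DMSO.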

Experiment [9] can be described thus: APR_HepG2_CellCycleArrest_72hr: Apredica 72-hour HepG2 Assay for Cell Cycle Arrest (AID 2282914). Particulars: high-content imaging, actives raise or lower the signal. An outline of the steps: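 HepG2, 72 hr exposure, 10-point 0.39–200 uM, duplicate, 0.5% DMSO final. Fix 3.7% formaldehyde 30 min RT, Triton X-100 0.5%, Hoechst 33342 2 ug/mL. ArrayScan 20x, six fields/well; DNA content per nucleus; bidirectional fit vs DMSO.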

A short description of experiment [10]: APR_HepG2_P-H2AX_72hr: Apredica 72-hour HepG2 Assay for H2AX Phosphorylation (AID 2282916).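 Further: phospho-histone H2A.x immunostain intensity per cell marking DNA damage.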 Particulars: imaging, actives raise or lower the signal. An outline of the steps: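 Phospho-histone H2A.x immunofluorescence, multiplexed with Hoechst and c-Jun, quantified by high-content imaging. Compounds applied to HepG2 for 72 h across ten concentrations (0.39–200 uM, 0.5% DMSO), in duplicate; DMSO baseline.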

The nature of experiment [11]: APR_HepG2_MitoMembPot_72hr: Apredica 72-hour HepG2 Assay for Mitochondrial Membrane Potential (AID 2282917). Particulars: imaging, actives raise or lower the signal. An outline of the steps:
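HepG2 cells exposed 72 h to compounds at 0.39–200 uM (0.5% v/v DMSO, duplicates); MitoTracker Red CMXRos 250 nM loaded 30 min before 3.7% formaldehyde fixation, imaged by HCS fluorescence. Bidirectional fit versus DMSO.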

Experiment [12] can be described thus: APR_HepG2_MitoticArrest_72hr: Apredica 72-hour HepG2 Assay for Mitotic Arrest (AID 2282918). As to conditions: high-content imaging, actives raise or lower the signal. The gist of the method: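 HepG2, 72 hr exposure, 0.39–200 uM in duplicate, 0.5% v/v DMSO final. Formaldehyde-fixed, Triton-permeabilized, anti-phospho-histone H3/FITC plus Hoechst. ArrayScan imaging at 20x; curves fit bidirectionally against DMSO baseline.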

Experiment [13] in a line: APR_HepG2_MicrotubuleCSK_72hr: Apredica 72-hour HepG2 Assay for Microtubule CSK Stabilty (AID 2282919). Particulars: HepG2 microtubule cytoskeleton, high-content imaging, actives raise or lower the signal. An outline of the steps:
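Ten-point dosing (0.39–200 uM, 0.5% DMSO) of HepG2 for 72 hr, with taxol as the cytoskeletal positive control. The cells were formaldehyde-fixed and then stained with alpha-tubulin/Cy5 and Hoechst. Imaging at 20x used a −2 um Z offset for tubulin.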

The nature of experiment [14]: APR_HepG2_P-H2AX_24hr: Apredica 24-hour HepG2 Assay for H2AX Phosphorylation (AID 2282920). As to conditions: high-content imaging, actives raise or lower the signal. The gist of the method:
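HCS fluorescence imaging of phospho-H2A.x immunostain (with Hoechst 33342 nuclear counterstain) in HepG2 after 24 hr compound exposure; 10 concentrations, 0.39–200 uM, duplicate wells, 0.5% v/v DMSO. Gain or loss of signal fitted relative to DMSO baseline.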

The nature of experiment [15]: APR_HepG2_StressKinase_72hr: Apredica 72-hour HepG2 Assay for Stress Kinase (AID 2282921). Particulars: HepG2 stress kinase (phospho-c-Jun) imaging, actives raise or lower the signal. The gist of the method:
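Stress kinase signal is phospho-c-Jun immunofluorescence (1:500 primary, Cy3 secondary) in fixed, permeabilized human HepG2 cells imaged at 20x. Exposure lasted 72 hr over ten concentrations from 0.39 to 200 uM, 0.5% DMSO, in duplicate. Bidirectional fit versus DMSO.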

Experiment [16] is described as follows: APR_HepG2_StressKinase_24hr: Apredica 24-hour HepG2 Assay for Stress Kinase (AID 2282922). As to conditions: HepG2 stress kinase (phospho-c-Jun) imaging, actives raise or lower the signal. An outline of the steps: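 After 24 hr compound treatment (up to 200 uM, final DMSO 0.5% v/v), HepG2 cells are fixed and multiplex-labeled; phospho-c-Jun intensity is captured by high-content fluorescence imaging and analyzed relative to DMSO.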

The nature of experiment [17]: APR_HepG2_p53Act_72hr: Apredica 72-hour HepG2 Assay for p53 Activation (AID 2282923).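 Further: average cellular p53 protein immunofluorescence intensity in HepG2 cells.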 Particulars: high-content imaging, actives raise or lower the signal. The gist of the method:
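After 72 h with compound (ten points, 0.39 to 200 uM, final DMSO 0.5% v/v), fixed HepG2 cells were labelled with sheep anti-p53 and Hoechst 33342 and imaged; gain or loss versus DMSO scored.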

Experiment [18] can be described thus: APR_HepG2_MitoMass_72hr: Apredica 72-hour HepG2 Assay for Mitochondrial Mass (AID 2282924).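 Further: MitoTracker Red CMXRos stain intensity per cell imaged as mitochondrial mass.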 Particulars: high-content imaging, actives raise or lower the signal. The gist of the method: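 Steps: treat HepG2 72 hr (0.39–200 uM, duplicate wells); load MitoTracker Red CMXRos, 250 nM, 30 min; fix with 3.7% formaldehyde, permeabilise with 0.5% Triton X-100; capture images, nuclei via Hoechst 33342; fit bidirectionally against DMSO.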

Experiment [19] in a line: APR_HepG2_NuclearSize_72hr: Apredica 72-hour HepG2 Assay for Nuclear Size (AID 2282925). As to conditions: high-content imaging, actives raise or lower the signal. The gist of the method: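 Compounds (0.39–200 uM, final DMSO 0.5%) were applied to HepG2 for 72 hr. Cells were then formaldehyde-fixed, permeabilized and labelled with Hoechst 33342. Nuclear diameter was quantified from six images per well.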

By AC50 is commonly meant the midpoint of the concentration-response curve, whichever way the signal moves.

Take `C[C@]12CC[C@@H]3c4ccc(O)cc4CC[C@H]3[C@@H]1CC[C@H]2O`: the call in [1], in experiment [7], in experiment [10], in experiment [11], in experiment [12] and in [13] was inactive. Moreover, the call in experiment [15], in experiment [16], in experiment [17], in experiment [18] and in [19] was inactive. Further, the AC50 is 105 µM (active) in experiment [2]; 68.1 µM (active) in experiment [3]; 100 µM (active) in experiment [4]; 97.1 µM (active) in experiment [5]; 16.8 µM (active) in [6]; 54.6 µM (active) in experiment [8]. The AC50 in experiment [9] was 173 µM (active); in experiment [14], 62.4 µM (active).

As for `COCC(C)OCC(C)OCC(C)O` (stereo unspecified), the outcome in experiment [1], in experiment [2], in experiment [3], in experiment [4], in [5] and in [6] was inactive. Besides, the compound was called inactive in experiment [7], in [8], in experiment [9], in experiment [10], in experiment [11] and in [12]. In addition, the result in [13], in experiment [14], in experiment [15], in experiment [16], in experiment [17] and in [18] was inactive. In [19], the result was inactive.

Regarding `Cc1ccc2oc(CN(Cc3ccccc3)C(=O)Nc3c(F)cc(F)cc3F)c(-c3ccc(Cl)cc3)c2c1`, the call in [1], in experiment [2], in experiment [3], in [4], in experiment [5] and in [6] was inactive. The compound was called inactive in [7], in experiment [8], in [9], in experiment [10], in [11] and in experiment [12]. In addition, the compound was called inactive in experiment [13], in experiment [14], in [15], in experiment [16], in experiment [17] and in experiment [18]. The call in experiment [19] was inactive.

With `CCCC(=O)OCCC(C)C`, the result in [1], in [2], in experiment [3], in experiment [4], in [5] and in [6] was inactive. Further, the outcome in [7], in experiment [8], in [9], in experiment [10], in [12] and in experiment [13] was inactive. Moreover, the compound was classed as inactive in experiment [14], in experiment [15], in experiment [16], in [17], in experiment [18] and in experiment [19].

Regarding `Cc1oc2c(NC(=O)c3c(Cl)cccc3Cl)cccc2c1C(C)(C)O`, the compound was classed as inactive in [1], in [2], in experiment [3], in [4], in [5] and in experiment [6]. The compound was called inactive in experiment [7], in experiment [8], in experiment [9], in experiment [10], in experiment [11] and in [12]. Besides, the outcome in experiment [13], in experiment [14], in experiment [15], in experiment [16], in experiment [17] and in experiment [18] was inactive. Besides, the compound was classed as inactive in experiment [19].

For the compound `O=C1CCC(C2CCCCC2)CC1`, the result in experiment [1], in [2], in experiment [3], in experiment [4], in experiment [5] and in experiment [7] was inactive. The outcome in experiment [8], in experiment [9], in [10], in [12], in experiment [13] and in experiment [14] was inactive. Also, the compound was called inactive in experiment [15], in [16], in experiment [17], in experiment [18] and in experiment [19]. In addition, in experiment [6], the half-maximal activity concentration (AC50) was 19.8 µM (active).

Turning to `CC(C)(C)c1cc(/C=C2\SC(N)=NC2=O)cc(C(C)(C)C)c1O`, the concentration at half-maximal activity (AC50) was 64.9 µM (active) in [1]; 53.1 µM (active) in experiment [3]; 29.5 µM (active) in experiment [4]; 52.3 µM (active) in experiment [5]; 32.7 µM (active) in experiment [7]; 61.7 µM (active) in experiment [8]. Further, the half-maximal activity concentration (AC50) in [10] is 41.6 µM (active); in experiment [12] it was 40.3 µM (active); in [13] it was 27.4 µM (active); in experiment [14], 55.2 µM (active); in [15], 60.5 µM (active); in experiment [16], 60 µM (active). For the same compound, the values for the AC50 in experiment [17] and in experiment [18] were 35.2 µM (active) and 86.1 µM (active), respectively. The compound was classed as inactive in [2], in experiment [6], in [9], in experiment [11] and in experiment [19].
